Results taken from PubChem BioAssay AID540317 (National Center for Advancing Translational Sciences (NCATS), 2011).
The whole screen tested about 390,000 compounds, of which about 2,200 (0.56%) were called active. Another 3% or so got no clear call; they are omitted. This is one part of a sample in which actives are shown more often than they occur. Calls come from the whole dose curve; as a rule, active = well fitted inhibition curve with a large enough effect; inconclusive = small, poorly fitted or top-dose-only effect; inactive = no such curve, though single readings can be large or run the other way.

Target: Chromobox protein homolog 1 (Homo sapiens) (UniProt P83916)
Sequence (P83916 whole entry, looked up): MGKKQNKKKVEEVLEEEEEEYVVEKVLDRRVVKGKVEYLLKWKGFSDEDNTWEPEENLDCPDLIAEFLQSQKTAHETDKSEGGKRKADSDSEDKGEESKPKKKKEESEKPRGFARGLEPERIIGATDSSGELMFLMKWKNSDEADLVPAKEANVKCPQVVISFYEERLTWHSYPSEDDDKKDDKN
Experiment: HTS for Inhibitors of HP1-beta Chromodomain Interactions with Methylated Histone Tails; note: nearly all actives have a fitted effect of over 70% in size
Conditions: AlphaScreen HP1-beta / biotin-H3K9me3 peptide binding; series mostly up to 114 µM; activity change, negative = inhibition: at the top concentration
Source text: As our understanding of epigenetics expands, it is becoming clear that players in this field are potential targets for drug development. This area of epigenetic therapy has established applications for the treatment of cancer and neurological diseases. We have been involved in this field for a number of years and have performed high-throughput screens to identify the first small molecule inhibitors of protein methyltransferases. These methyltransferases target multiple substrates, and thus regulate many arms of an epigenetic pathway. The methylation of different substrates often generates docking sites for effector proteins that harbor binding domains (chromo, tudor, PHD, MBT and ANK repeats). It has been proposed that the binding sites generated for different proteins by these post-translational modifcations mediate downstream effects on chromatin. Consistent with this theory, di- and tri-methylation of histone H3K9 facilitates the binding of heterochromatin protein HP1. The HP1 protein harbors a chromodomain that is responsible for the methyl-dependent interaction between HP1 and lysine 9 of histone H3. HP1 was first described in flies as a heterochromatin associated protein that can regulate gene silencing. It harbors a chromodomain that binds H3K9me3. In addition, it harbors a chromoshadow domain that interacts with a large number of proteins that are involved in heterochromatin formation and gene repression. There are three highly related HP1 isoforms. All three variants are associated with pericentric heterochromatin and it is not clear whether they have specific or redundant functions. MPP8 is also involved in the repression of gene in euchromatic regions (unpublished data) and like HP1 its chromodomain binds H3K9me3. MPP8 harbors an ankyrin repeat region that is likely involved in binding and recruiting interacting proteins with transcriptional repressive function, much like the chromoshadow domain of HP1 does. We hypothesize that by inhibiting specific protein-protein interactions we will be able to develop compounds that block a single arm of an epigenetic pathway. The specificity attained by blocking a single protein-protein interaction will be far greater than that attained by blocking the enzyme that regulates one of many interactions. Low-affinity protein-protein interactions (Kd in the single- to double-digit micromolar range) such as those discussed here have been very difficult to assay by traditional techniques such as fluorescence polarization or fluorescence resonance energy transfer. We have developed a sensitive chemiluminescence-based assay (Quinn, et al. 2009), which serves as the starting point for this project. The following is a validation assay to identify lead compounds that can block methyl-dependent protein-protein interactions (specifically HP1-beta), which can be used as probes to analyze these methyl-driven interactions and perhaps even developed into targeted epigenetic therapies. NIH Chemical Genomics Center [NCGC] NIH Molecular Libraries Probe Centers Network [MLPCN] MLPCN Grant: DA031087 Assay Submitter (PI): Mark Bedford, University of Texas, Medical Anderson Cancer Center, TX
To each well, 2 uL of HP1-beta protein (final 50 nM) and 1 uL biotinylated histone peptide trimethylated at Lys9 [b-H3(1-18)K9me3] (final 50 nM) was added in 1x PBS buffer, pH 7.4, containing 0.01% Tween-20 using a nanoliter dispenser. Formation of a protein-peptide complex proceeded at room temperature for 30 min. A Kalypsys pin-tool was employed to transfer 23 nL of library compound solution in DMSO to each well. Aurintricarboxylic acid (ATA) was used as an intraplate control with a 12-point titration in duplicate. Following a 30 min incubation of the protein-peptide complex with compounds at room temperature, a mixture of 40 ug/mL each streptavidin-coated donor and nickel chelate acceptor AlphaScreen beads (final 10 ug/mL) was added in a 1 uL dispense for a final volume of 4 uL. […]
Potency is the fitted concentration of half-maximal effect.

Activity change, negative = inhibition, inactive:
Cc1c(NC(=O)CCC2CCCCC2)cc(C(=O)N2CCOCC2)cc1[N+](=O)[O-] 59.7%
COc1ccc(-c2onc(C)c2C)cc1S(=O)(=O)NCCc1ccccc1 17.1%
O=C(c1ccc2c(=O)n(Cc3ccco3)c(=S)[nH]c2c1)N1CCCC1 15.8%
Cc1ccc(SCC(CC(C)C)N2CCN(CCc3ccccc3)CCC2=O)cc1 (stereo not given) 3.23%
CN(Cc1ccccc1)C(=O)c1cc2c(=O)n(C)c3ccccc3c2s1 15.5%
Cc1ccc(F)cc1S(=O)(=O)N1CCC(c2nc3ccccc3s2)CC1 67.3%
Cc1ccc(NC(=O)NC(C)c2c(-n3cccc3)sc(C)c2C)c(C)c1 (stereo not given) 15.9%
COc1ccc(CCNC(=O)c2ccc3c(c2)sc2nc(-c4ccc(C)cc4)cn23)cc1OC 43.6%
CCc1nnc(SCC(=O)Nc2cc(OC)ccc2OC)nc1CC 27.4%
Cc1ccc(CCNC(=O)c2nnc(Cc3cccc(F)c3)o2)cc1 -11.4%
COc1cccc(-c2n[nH]c3c2C(c2cccc(O)c2)N(C)C3=O)c1 (stereo not given) 10.2%
CCc1ccc(NC(=O)C(C)OC(=O)/C=C/c2cccc([N+](=O)[O-])c2)cc1 (stereo not given) 12.7%
Cc1c(S(=O)(=O)NCc2ccccc2)c(=O)n(C)c(=O)n1C 34.9%
Cc1nc(SCC(=O)N2CCN(c3ccccc3)CC2)[nH]c(=O)c1C 22%
CCC(Sc1nnc(-c2ccc(OC)cc2)c(-c2ccc(OC)cc2)n1)C(=O)NC1CCCCC1 (stereo not given) 27.6%
Cc1ccc(C(=O)Nc2ccccc2F)cc1S(=O)(=O)N1CCOCC1 39.4%
Cc1cc(NC(=O)CSc2ncc(C(=O)Nc3ccc(Cl)cc3)c(=O)n2C)no1 19.9%
CCOC(=O)c1cc2c(=O)n3ccccc3nc2n(CC2CCCO2)c1=NC(=O)c1ccccc1Br (stereo not given) 46.8%
CC(=O)c1ccc(N2CCN(CC(=O)Nc3ccccc3N3CCOCC3)CC2)cc1 34.2%
COc1cccc(CNC(=O)CCc2nc(-c3ccc(C)cc3)no2)c1 58.9%
CCc1ccc(NC(=O)CN2C(=O)CCSc3ccc(S(=O)(=O)N4CCCC4)cc32)cc1 18.2% [at 57 µM]
c1ccc(Cn2nnc3c(N4CCCCC4)ncnc32)cc1 66.1%
CC(=O)Nc1ccc(S(=O)(=O)N2CCN(c3ccccc3)CC2)cc1 15.4%
CC(=O)N1CCCc2cc(S(=O)(=O)Nc3ccc(Cl)cc3F)ccc21 4.63% [at 57 µM]
Cc1cc([N+](=O)[O-])c(N2CCC[C@@H]2C(=O)O)c([N+](=O)[O-])c1 22.6%
CCOC(=O)c1[nH]c(C)c(CCC(=O)N2CCN(c3ccccc3)CC2)c1C 16.2% [at 57 µM]
CCN(CC)c1ccc(NC(=O)CN2CCN(c3ccccn3)CC2)cc1 -7.25%
COc1ccc(CNC(=O)c2ccc3c(O)c(S(=O)(=O)c4ccccc4)c(=O)[nH]c3c2)cc1 19.6%
COC(=O)c1ccc(/C=N/N2C(C)CCCC2C)cc1 (stereo not given) -18.2%
Cc1nnc(N2CCCC(C(=O)NCCN(C)C)C2)c2nn(-c3ccccc3)c(C)c12 (stereo not given) 40.3%
Clc1cccc(-n2ncc3c(NCCc4ccccc4)ncnc32)c1 97.1%
O=C(COc1ccccc1[N+](=O)[O-])NC1CC1 39.7%
CC(C)C(=O)Nc1nc2c(s1)CC(C(C)(C)C)CC2 (stereo not given) 13.7%
OCCNc1ncnc2oc(-c3ccco3)c(-c3ccco3)c12 -0.766%
CC1CCN(S(=O)(=O)c2ccc3c(c2)N(CC(=O)NCCc2ccccc2)C(=O)CO3)CC1 10.4%
Cc1oc2ccc(O)c(CN3CCCCC3)c2c1C(=O)Nc1cccc(C(F)(F)F)c1 1.63%
COc1ccccc1CNC(=O)C(=O)NCC(c1cccs1)S(=O)(=O)c1cccs1 (stereo not given) 18.9%
Cc1ccc(C(=O)NCCSc2c(C)[nH]c3ccccc23)cc1C 8.02%
FC(F)(F)c1cc(Nc2nc3ccccc3c3nncn23)ccc1Cl 26.1%
O=C1C[C@@H](c2ccc3ccccc3c2)N1S(=O)(=O)c1ccccc1[N+](=O)[O-] 11.9%
COc1ccc(-c2ccc(C3C4C=CCCC4(C)C(=O)N3Cc3ccccc3)c(F)c2)cc1OC (stereo not given) 14.5%

Potency, active:
Cc1cc(N=Nc2ccc3ccccc3c2)ccc1O 50.1 µM
Nc1ccccc1SC(C[N+](=O)[O-])c1ccccc1 (stereo not given) 15.8 µM
Cn1nnc(NC(=S)NC(=O)c2ccccc2)n1 70.8 µM
COc1cc(/C=N\Nc2nc(-c3cccs3)c(NC(C)=O)s2)ccc1O 22.4 µM
COc1ccc2c(c1)C(=C(C#N)C#N)C(=O)N2CCc1ccccc1 39.8 µM
COc1ccc(S(=O)(=O)/N=C2\C=C(NS(=O)(=O)c3ccccc3)C(=O)c3ccccc32)cc1 28.2 µM
COc1cc(/C=C2/SC(=S)N(Cc3ccccc3)C2=O)cc(OC)c1O 20 µM
C=CCn1c(=S)[nH]c2scc(-c3ccco3)c2c1=O 35.5 µM
O=C1C=CC(=O)N1c1ccc(N2CCCCC2)cc1 15.8 µM
